# Reference: publication PMC7862700, “An all-to-all approach to the identification of sequence-specific readers for epigenetic DNA modifications on cytosine”
# What was measured:
# Experiment in all cases: DAPPL (digital affinity profiling via proximity ligation, sequencing); 10 mM Tris-HCl pH 7.5, 50 mM NaCl, 1 mM DTT, 4% glycerol, room temperature, 30 min; GST-TFs on glutathione beads, 16-mer random dsDNA library, 0.1% formaldehyde crosslink after washing; high values mean tight binding
# [1] = biological target: T1, FLI1 (Homo sapiens, UniProt Q01543 1-452); details: protein: recombinant; tags: N-terminal GST; dsDNA, one strand shown
# T1 sequence: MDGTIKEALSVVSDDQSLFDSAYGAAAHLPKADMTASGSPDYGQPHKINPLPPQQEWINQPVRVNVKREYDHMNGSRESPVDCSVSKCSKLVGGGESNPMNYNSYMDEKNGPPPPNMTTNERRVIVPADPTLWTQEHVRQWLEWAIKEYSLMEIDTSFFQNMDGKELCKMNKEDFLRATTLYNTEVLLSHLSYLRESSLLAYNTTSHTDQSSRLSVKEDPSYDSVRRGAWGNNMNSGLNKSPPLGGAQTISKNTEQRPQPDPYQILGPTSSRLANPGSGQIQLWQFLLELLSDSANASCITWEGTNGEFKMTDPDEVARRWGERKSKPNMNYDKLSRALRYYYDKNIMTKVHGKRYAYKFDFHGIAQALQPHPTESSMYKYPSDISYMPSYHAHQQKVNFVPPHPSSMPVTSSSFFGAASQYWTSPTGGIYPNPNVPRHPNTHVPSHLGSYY
# In short: (§1)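 GST fusions of human transcription factors were expressed in yeast and captured with glutathione beads. Once given DNA barcodes and pooled alongside a tag-only sample, they were incubated for 30 min at room temperature with 200 nmole of a random double-stranded 16-mer DNA library in Tris/NaCl/DTT/glycerol buffer, then washed, crosslinked (0.1% formaldehyde), proximity-ligated, PCR-amplified and sequenced on an Illumina NextSeq500. The binding signal of each hexamer is its read frequency for a factor divided by its frequency for the tag-only sample.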
# [2] = biological target: T2, ELK1 (Homo sapiens, UniProt P19419 1-428); details: protein: recombinant; tags: N-terminal GST; dsDNA, one strand shown
# T2 sequence: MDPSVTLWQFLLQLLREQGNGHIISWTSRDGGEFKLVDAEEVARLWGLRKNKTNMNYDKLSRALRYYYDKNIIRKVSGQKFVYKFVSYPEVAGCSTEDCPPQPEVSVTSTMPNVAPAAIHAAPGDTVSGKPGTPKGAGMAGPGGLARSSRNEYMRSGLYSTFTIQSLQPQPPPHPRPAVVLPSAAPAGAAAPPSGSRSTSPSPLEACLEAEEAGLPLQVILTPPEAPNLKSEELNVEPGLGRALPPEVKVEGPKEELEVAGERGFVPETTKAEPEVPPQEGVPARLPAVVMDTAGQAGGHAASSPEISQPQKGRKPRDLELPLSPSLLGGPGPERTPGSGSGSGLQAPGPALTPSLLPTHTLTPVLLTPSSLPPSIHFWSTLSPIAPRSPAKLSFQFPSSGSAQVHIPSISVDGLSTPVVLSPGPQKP
# In short: as §1
# [3] = biological target: T3, GABPA (Homo sapiens, UniProt Q06546 1-454); details: protein: recombinant; tags: N-terminal GST; dsDNA, one strand shown
# T3 sequence: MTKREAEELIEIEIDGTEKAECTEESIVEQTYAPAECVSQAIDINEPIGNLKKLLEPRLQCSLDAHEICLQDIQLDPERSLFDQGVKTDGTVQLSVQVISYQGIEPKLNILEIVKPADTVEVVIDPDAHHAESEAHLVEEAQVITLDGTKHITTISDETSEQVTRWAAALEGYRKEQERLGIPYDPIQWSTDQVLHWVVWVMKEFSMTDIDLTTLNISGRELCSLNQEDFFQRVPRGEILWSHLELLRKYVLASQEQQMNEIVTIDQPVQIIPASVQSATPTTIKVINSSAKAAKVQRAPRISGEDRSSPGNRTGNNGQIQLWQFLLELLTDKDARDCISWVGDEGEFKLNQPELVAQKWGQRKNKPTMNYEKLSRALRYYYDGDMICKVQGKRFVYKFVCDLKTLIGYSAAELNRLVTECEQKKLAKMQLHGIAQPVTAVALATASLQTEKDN
# In short: as §1
# [4] = biological target: T4, ERG (Homo sapiens, UniProt P11308 1-479); details: protein: recombinant; tags: N-terminal GST; dsDNA, one strand shown
# T4 sequence: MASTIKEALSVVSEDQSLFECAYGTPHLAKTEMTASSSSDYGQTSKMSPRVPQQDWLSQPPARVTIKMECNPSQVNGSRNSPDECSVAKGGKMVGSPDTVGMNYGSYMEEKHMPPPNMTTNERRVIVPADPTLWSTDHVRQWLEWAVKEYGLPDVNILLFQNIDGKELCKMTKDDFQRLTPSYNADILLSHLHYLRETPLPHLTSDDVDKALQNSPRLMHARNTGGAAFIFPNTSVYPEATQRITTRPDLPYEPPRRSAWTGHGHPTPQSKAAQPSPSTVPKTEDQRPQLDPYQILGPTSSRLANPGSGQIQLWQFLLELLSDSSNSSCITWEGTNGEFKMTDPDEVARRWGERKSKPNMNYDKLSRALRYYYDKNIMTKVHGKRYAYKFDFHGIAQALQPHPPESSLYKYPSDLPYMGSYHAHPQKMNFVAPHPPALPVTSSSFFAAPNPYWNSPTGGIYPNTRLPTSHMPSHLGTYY
# In short: as §1
# [5] = biological target: ELF1 (Homo sapiens, UniProt P32519 1-619); details: protein: recombinant; tags: N-terminal GST; dsDNA, one strand shown
# ELF1, sequence (P32519 whole entry): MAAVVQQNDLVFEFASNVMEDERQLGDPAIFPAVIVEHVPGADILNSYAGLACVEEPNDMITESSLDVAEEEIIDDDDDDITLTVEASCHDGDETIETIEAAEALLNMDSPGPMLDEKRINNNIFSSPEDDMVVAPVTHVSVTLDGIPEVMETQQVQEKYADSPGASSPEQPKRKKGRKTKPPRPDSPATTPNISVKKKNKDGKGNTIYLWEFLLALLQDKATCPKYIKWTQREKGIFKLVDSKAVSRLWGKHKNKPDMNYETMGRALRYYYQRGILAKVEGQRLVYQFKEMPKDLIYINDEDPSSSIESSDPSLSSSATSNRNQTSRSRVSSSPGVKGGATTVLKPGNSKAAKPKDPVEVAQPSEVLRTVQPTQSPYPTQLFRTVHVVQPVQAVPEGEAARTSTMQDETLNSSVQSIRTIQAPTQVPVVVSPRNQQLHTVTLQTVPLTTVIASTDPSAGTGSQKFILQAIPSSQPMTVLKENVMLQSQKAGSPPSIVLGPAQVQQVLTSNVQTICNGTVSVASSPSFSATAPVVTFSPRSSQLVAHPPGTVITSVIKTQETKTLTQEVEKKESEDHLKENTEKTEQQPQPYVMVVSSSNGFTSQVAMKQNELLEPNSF
# In short: as §1
# [6] = biological target: T5, EHF (Homo sapiens, UniProt Q9NZC4 1-300); details: protein: recombinant; tags: N-terminal GST; dsDNA, one strand shown
# T5 sequence: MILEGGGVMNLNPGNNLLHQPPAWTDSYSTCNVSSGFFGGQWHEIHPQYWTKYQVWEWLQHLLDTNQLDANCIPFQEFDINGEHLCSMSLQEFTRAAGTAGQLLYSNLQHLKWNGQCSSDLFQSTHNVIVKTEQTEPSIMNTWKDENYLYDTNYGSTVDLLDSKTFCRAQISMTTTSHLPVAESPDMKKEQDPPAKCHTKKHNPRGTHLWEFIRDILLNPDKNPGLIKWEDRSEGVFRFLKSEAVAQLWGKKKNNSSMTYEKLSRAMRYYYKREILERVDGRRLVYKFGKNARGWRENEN
# In short: as §1
# [7] = biological target: SPI1 (Homo sapiens, UniProt P17947 1-270); details: protein: recombinant; tags: N-terminal GST; dsDNA, one strand shown
# In short: as §1
# [8] = biological target: SPIB (Homo sapiens, UniProt Q01892 1-262); details: protein: recombinant; tags: N-terminal GST; dsDNA, one strand shown
# SPIB, sequence (Q01892 whole entry): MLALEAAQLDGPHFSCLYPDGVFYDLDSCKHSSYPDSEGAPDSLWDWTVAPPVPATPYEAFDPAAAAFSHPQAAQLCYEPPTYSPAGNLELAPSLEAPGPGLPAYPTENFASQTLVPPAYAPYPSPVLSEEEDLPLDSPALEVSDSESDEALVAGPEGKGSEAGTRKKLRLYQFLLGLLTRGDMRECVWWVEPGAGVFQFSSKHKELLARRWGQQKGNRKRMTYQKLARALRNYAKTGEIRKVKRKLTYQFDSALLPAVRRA
# In short: as §1
# [9] = biological target: T6, ELK3 (Homo sapiens, UniProt P41970 1-407); details: protein: recombinant; tags: N-terminal GST; dsDNA, one strand shown
# T6 sequence: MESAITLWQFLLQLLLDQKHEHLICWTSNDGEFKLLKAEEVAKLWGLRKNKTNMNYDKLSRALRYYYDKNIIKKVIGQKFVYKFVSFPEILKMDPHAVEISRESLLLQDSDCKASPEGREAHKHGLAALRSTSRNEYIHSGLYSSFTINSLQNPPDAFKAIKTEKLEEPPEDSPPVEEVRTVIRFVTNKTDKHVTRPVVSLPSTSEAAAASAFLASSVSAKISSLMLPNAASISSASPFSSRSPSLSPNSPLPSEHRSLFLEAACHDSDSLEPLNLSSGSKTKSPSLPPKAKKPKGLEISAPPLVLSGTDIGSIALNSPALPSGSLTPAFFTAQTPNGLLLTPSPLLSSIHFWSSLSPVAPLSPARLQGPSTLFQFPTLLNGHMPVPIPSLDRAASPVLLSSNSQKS
# In short: as §1
# [10] = biological target: T7, FEV (Homo sapiens, UniProt Q99581 1-238); details: protein: recombinant; tags: N-terminal GST; dsDNA, one strand shown
# T7 sequence: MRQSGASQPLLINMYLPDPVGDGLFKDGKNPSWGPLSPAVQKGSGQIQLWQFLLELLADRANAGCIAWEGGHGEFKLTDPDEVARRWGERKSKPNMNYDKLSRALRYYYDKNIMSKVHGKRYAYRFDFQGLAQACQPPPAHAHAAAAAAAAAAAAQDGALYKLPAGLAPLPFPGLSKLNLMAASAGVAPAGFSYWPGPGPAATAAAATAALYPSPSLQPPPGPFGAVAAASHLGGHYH
# In short: as §1
# [11] = biological target: ETV5 (Homo sapiens, UniProt P41161 1-510); details: protein: recombinant; tags: N-terminal GST; dsDNA, one strand shown
# ETV5, sequence (P41161 whole entry): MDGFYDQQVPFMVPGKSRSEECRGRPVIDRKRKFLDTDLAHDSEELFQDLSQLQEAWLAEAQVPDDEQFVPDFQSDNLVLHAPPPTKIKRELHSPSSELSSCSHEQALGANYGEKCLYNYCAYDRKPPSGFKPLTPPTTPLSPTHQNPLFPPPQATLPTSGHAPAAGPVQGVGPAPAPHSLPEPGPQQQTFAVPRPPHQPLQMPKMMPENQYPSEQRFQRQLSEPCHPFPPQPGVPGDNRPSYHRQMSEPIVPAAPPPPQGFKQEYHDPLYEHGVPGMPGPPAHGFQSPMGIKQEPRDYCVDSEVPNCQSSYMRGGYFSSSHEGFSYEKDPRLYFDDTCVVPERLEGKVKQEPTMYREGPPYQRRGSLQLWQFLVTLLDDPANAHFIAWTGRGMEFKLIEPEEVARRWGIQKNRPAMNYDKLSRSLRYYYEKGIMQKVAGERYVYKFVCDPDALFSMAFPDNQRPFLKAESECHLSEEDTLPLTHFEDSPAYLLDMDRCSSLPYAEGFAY
# In short: as §1
# [12] = biological target: HSF1 (Homo sapiens, UniProt Q00613 1-529); details: protein: recombinant; tags: N-terminal GST; chain copies: 3; dsDNA, one strand shown
# HSF1, sequence (Q00613 whole entry): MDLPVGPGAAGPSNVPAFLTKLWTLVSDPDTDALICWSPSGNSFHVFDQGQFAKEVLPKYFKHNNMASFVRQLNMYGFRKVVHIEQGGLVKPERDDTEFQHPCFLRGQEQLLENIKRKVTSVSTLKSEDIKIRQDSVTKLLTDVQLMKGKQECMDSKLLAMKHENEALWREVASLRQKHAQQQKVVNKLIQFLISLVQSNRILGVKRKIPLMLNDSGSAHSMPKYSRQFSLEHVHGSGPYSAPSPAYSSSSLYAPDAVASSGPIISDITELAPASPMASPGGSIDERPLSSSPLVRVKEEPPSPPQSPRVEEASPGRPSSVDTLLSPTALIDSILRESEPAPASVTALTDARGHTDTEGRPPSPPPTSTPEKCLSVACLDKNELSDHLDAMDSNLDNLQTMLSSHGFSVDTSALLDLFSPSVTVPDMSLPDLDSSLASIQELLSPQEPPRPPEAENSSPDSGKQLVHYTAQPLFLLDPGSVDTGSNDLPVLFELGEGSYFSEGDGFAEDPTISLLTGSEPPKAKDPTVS
# In short: as §1
# [13] = biological target: T8, SPIC (Homo sapiens, UniProt Q8N5J4 1-248); details: protein: recombinant; tags: N-terminal GST; dsDNA, one strand shown
# T8 sequence: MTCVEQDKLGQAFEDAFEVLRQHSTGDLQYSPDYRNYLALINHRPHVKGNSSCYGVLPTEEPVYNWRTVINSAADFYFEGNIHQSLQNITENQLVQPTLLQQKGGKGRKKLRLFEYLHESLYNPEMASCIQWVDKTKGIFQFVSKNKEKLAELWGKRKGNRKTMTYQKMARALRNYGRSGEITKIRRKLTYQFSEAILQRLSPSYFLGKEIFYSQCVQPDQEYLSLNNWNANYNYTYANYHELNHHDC
# In short: as §1
# [14] = biological target: ELF4 (Homo sapiens, UniProt Q99607 1-663); details: protein: recombinant; tags: N-terminal GST; dsDNA, one strand shown
# ELF4, sequence (Q99607 whole entry): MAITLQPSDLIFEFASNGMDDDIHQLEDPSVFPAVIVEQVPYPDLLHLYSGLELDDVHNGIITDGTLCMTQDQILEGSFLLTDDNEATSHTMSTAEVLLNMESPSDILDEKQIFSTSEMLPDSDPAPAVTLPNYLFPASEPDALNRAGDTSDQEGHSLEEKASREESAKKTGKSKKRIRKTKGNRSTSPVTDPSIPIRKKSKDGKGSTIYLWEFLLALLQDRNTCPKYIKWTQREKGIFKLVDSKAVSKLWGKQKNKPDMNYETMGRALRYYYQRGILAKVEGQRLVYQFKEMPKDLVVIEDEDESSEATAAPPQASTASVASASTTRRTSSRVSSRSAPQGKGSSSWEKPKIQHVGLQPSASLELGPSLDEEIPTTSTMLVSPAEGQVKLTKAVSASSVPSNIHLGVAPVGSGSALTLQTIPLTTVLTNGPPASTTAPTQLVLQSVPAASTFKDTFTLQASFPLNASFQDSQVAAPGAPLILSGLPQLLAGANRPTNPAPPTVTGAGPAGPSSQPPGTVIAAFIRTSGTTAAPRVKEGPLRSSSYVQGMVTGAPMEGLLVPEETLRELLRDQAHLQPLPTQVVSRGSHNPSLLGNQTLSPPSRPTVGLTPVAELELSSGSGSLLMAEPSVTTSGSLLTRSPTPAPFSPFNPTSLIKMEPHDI
# In short: as §1
# [15] = biological target: T9, ELK4 (Homo sapiens, UniProt P28324-2 1-405); details: protein: recombinant; tags: N-terminal GST; dsDNA, one strand shown
# T9 sequence: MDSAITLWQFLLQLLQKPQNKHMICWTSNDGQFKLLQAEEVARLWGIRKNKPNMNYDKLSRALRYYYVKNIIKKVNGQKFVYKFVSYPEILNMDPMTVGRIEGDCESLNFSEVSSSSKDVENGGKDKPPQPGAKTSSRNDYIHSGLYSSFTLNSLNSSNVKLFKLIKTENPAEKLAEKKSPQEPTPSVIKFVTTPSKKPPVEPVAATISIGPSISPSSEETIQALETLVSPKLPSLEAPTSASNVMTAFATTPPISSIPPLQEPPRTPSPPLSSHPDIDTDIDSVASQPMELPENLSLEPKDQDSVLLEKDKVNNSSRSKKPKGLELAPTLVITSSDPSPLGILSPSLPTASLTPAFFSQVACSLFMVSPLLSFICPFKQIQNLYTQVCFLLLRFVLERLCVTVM
# In short: as §1
# [16] = biological target: T10, ETV2 (Homo sapiens, UniProt O00321 1-342); details: protein: recombinant; tags: N-terminal GST; dsDNA, one strand shown
# T10 sequence: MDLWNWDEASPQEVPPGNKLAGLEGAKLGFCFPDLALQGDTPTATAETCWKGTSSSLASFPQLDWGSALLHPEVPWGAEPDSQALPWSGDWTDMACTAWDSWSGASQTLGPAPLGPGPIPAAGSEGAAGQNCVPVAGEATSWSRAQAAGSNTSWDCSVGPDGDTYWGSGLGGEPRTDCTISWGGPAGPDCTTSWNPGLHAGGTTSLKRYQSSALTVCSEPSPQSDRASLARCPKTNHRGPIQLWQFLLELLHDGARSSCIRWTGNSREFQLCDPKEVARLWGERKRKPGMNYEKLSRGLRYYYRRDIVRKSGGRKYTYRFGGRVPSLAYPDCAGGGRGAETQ
# In short: as §1
# [17] = biological target: T11, ELF3 (Homo sapiens, UniProt P78545 1-371); details: protein: recombinant; tags: N-terminal GST; dsDNA, one strand shown
# T11 sequence: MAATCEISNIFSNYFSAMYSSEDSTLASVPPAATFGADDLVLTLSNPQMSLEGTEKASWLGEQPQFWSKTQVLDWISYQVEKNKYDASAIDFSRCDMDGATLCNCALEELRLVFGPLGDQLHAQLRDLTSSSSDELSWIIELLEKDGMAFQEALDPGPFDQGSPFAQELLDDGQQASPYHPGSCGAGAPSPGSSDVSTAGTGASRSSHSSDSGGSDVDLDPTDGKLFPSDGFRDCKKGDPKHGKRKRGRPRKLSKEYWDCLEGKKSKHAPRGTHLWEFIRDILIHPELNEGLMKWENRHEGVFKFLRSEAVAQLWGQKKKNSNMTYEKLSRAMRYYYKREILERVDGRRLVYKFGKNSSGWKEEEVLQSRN
# In short: as §1
# [18] = biological target: CRX (Homo sapiens, UniProt O43186 1-299); details: protein: recombinant; tags: N-terminal GST; dsDNA, one strand shown
# CRX, sequence (O43186 whole entry): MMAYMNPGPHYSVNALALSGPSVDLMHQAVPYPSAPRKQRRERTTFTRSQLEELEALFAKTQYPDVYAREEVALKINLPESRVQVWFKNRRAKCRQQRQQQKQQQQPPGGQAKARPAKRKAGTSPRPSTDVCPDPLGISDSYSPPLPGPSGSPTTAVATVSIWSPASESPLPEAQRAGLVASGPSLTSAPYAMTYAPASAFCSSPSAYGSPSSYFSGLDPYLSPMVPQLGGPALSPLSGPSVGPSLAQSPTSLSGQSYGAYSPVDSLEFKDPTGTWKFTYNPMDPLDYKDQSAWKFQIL
# In short: as §1
# [19] = biological target: ETV1 (Homo sapiens, UniProt P50549 1-477); details: protein: recombinant; tags: N-terminal GST; dsDNA, one strand shown
# ETV1, sequence (P50549 whole entry): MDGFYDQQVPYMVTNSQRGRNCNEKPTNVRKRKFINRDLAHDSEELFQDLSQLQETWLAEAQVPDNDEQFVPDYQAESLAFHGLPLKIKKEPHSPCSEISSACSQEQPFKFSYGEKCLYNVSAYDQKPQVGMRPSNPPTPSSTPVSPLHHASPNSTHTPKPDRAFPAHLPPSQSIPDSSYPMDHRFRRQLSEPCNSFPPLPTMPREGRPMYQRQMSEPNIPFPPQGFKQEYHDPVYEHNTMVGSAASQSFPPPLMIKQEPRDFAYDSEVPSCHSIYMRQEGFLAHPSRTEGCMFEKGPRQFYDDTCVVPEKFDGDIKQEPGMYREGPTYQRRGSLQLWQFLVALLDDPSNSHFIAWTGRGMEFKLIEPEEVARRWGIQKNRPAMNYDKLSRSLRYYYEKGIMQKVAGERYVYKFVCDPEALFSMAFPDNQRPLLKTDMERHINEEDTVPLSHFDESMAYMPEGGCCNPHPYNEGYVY
# In short: as §1
sequence,measurement,setting,value
ATCCCG,binding signal,[1],"1.5 fold enrichment (6-mer frequency, TF over GST control)"
same,binding signal,[2],"1.36 fold enrichment (6-mer frequency, TF over GST control)"
same,binding signal,[3],"1.47 fold enrichment (6-mer frequency, TF over GST control)"
same,binding signal,[4],"1.44 fold enrichment (6-mer frequency, TF over GST control)"
same,binding signal,[5],"1.42 fold enrichment (6-mer frequency, TF over GST control)"
same,binding signal,[6],"1.39 fold enrichment (6-mer frequency, TF over GST control)"
same,binding signal,[7],"1.32 fold enrichment (6-mer frequency, TF over GST control)"
same,binding signal,[8],"1.39 fold enrichment (6-mer frequency, TF over GST control)"
same,binding signal,[9],"1.34 fold enrichment (6-mer frequency, TF over GST control)"
same,binding signal,[10],"1.35 fold enrichment (6-mer frequency, TF over GST control)"
same,binding signal,[11],"1.43 fold enrichment (6-mer frequency, TF over GST control)"
same,binding signal,[12],"1.58 fold enrichment (6-mer frequency, TF over GST control)"
same,binding signal,[13],"1.39 fold enrichment (6-mer frequency, TF over GST control)"
same,binding signal,[14],"1.4 fold enrichment (6-mer frequency, TF over GST control)"
same,binding signal,[15],"1.37 fold enrichment (6-mer frequency, TF over GST control)"
same,binding signal,[16],"1.28 fold enrichment (6-mer frequency, TF over GST control)"
same,binding signal,[17],"1.37 fold enrichment (6-mer frequency, TF over GST control)"
same,binding signal,[18],"1.67 fold enrichment (6-mer frequency, TF over GST control)"
same,binding signal,[19],"1.44 fold enrichment (6-mer frequency, TF over GST control)"
